The record followed here is the supplement of paper PMC9262897, “Low-cost anti-mycobacterial drug discovery using engineered E. coli” (Nature Communications, 2022).

SMILES strings stand for the structures. Counter-ions that a name gives are not always drawn. ± gives the standard deviation of the averaged measurements.

One assay has as its system E. coli TESEC Mtb DapB. As to the kind of experiment: growth (OD600 after 10 h); higher = more growth (less inhibition). The settings on record: arabinose induction (level): High; compound 0.1 mM; raw OD600 reference: median of DMSO wells […], cell-free background 0.041. Here is the method: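 TESEC E. coli strains in which the native enzyme is deleted and replaced by arabinose-inducible Mtb Asd, DapB, CysH or TrpD, each grown in its selective medium. Strains were screened against the Prestwick library at 0.1 mM and 1% DMSO in 384-well format at low and high arabinose induction. Growth is read as OD600 after 10 h in triplicate.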
In turn, `CCCC(C)C1(CC)C(=O)NC(=O)NC1=O` (stereo not given) [Pentobarbital] returned a growth of 0.2 ± 0.01.

Take `O=c1[nH]c2ccccc2n1C1CCN(CCCC(c2ccc(F)cc2)c2ccc(F)cc2)CC1` [Pimozide]: the growth was 0.186 ± 0.015.

The molecule `C[C@H](N)[C@H](O)c1ccc(O)c(O)c1` [Levonordefrin] had a growth of 0.167 ± 0.003.

With `O=c1[nH]c2ccccc2n1CCCN1CCC(n2c(=O)[nH]c3cc(Cl)ccc32)CC1` [Domperidone], the growth was found to be 0.137 ± 0.005.

Turning to `Cc1cc(C(C#N)c2ccc(Cl)cc2)c(Cl)cc1NC(=O)c1cc(I)cc(I)c1O` (stereo not given) [Closantel], the growth was 0.0896 ± 0.013.

`C[N+](C)(C)CCCCCCCCCC[N+](C)(C)C` [Decamethonium bromide] yielded a growth of 0.234 ± 0.021.

The molecule `COc1cccc(C2(O)CCCCC2CN(C)C)c1` (stereo not given) [Tramadol hydrochloride] yielded a growth of 0.188 ± 0.04.

With `C#C[C@]1(O)CC[C@H]2[C@@H]3CCC4=CC(=O)CCC4=C3C=C[C@@]21CC` [Gestrinone], the growth came out at 0.179 ± 0.015.

`S=C(NC1CCCCC1)N1CCC(c2cnc[nH]2)CC1` [Thioperamide maleate]: the growth turned out to be 0.201 ± 0.015.

In turn, `C=C1CC[C@@]2(O)[C@H]3Cc4ccc(O)c5c4[C@@]2(CCN3CC2CC2)[C@H]1O5` [Nalmefene hydrochloride] displayed a growth of 0.194 ± 0.028.

In turn, `CC(=O)O[C@H]1CC[C@@]2(C)C(=CC[C@@H]3[C@@H]2CC[C@]2(C)C(=O)CC[C@@H]32)C1` [Dehydroisoandosterone 3-acetate] registered a growth of 0.181 ± 0.005.

`CN(C)[C@@H]1C(=O)C(C(N)=O)=C(O)[C@@]2(O)C(=O)C3=C(O)c4c(O)cccc4[C@@](C)(O)[C@H]3C[C@@H]12` [Tetracycline hydrochloride] returned a growth of 0.0495 ± 0.0014.

With `CNCC(O)c1ccc(O)cc1` (racemic) [(+,-)-Synephrine], the growth was found to be 0.227 ± 0.021.

The molecule `CC(C)C[C@H](CN)CC(=O)O` [Pregabalin] showed a growth of 0.201 ± 0.0072.

For `C[C@]12C[C@H]3S[C@H]3C[C@@H]1CC[C@@H]1[C@@H]2CC[C@]2(C)[C@@H](O)CC[C@@H]12` [Epitiostanol], the growth was determined as 0.203 ± 0.01.

Regarding `COc1ccc(C(CN(C)C)C2(O)CCCCC2)cc1` (stereo not given) [Venlafaxine], the growth amounted to 0.207 ± 0.0032.

`CCC(=O)O[C@H]1CC[C@H]2[C@@H]3CCC4=CC(=O)CC[C@]4(C)[C@H]3CC[C@]12C` [Testosterone propionate] showed a growth of 0.214 ± 0.0086.

`CN1C[C@H](C(=O)N[C@]2(C)O[C@@]3(O)[C@@H]4CCCN4C(=O)[C@H](Cc4ccccc4)N3C2=O)C[C@@H]2c3cccc4[nH]cc(c34)C[C@H]21` [Dihydroergotamine tartrate] showed a growth of 0.119 ± 0.018.

Turning to `CCC1(c2ccc(N)cc2)CCC(=O)NC1=O` (stereo not given) [Glutethimide, para-amino], the growth stood at 0.189 ± 0.0071.

On to `CC[N+]1(C)CCCC(OC(=O)C(O)(c2ccccc2)c2ccccc2)C1` (stereo not given) [Pipenzolate bromide], for which the growth is 0.234 ± 0.013.

The same assay, now with this note: arabinose induction (level): Low; compound 0.1 mM; raw OD600 reference: median of DMSO wells 0.227, cell-free background 0.041.
`CCCC(C)C1(CC)C(=O)NC(=O)NC1=O` (stereo not given) [Pentobarbital] came in with a growth of 0.265 ± 0.014.

Molecule `O=c1[nH]c2ccccc2n1C1CCN(CCCC(c2ccc(F)cc2)c2ccc(F)cc2)CC1` [Pimozide] had a growth of 0.227 ± 0.035.

Molecule `C[C@H](N)[C@H](O)c1ccc(O)c(O)c1` [Levonordefrin] showed a growth of 0.176 ± 0.043.

Consider `O=c1[nH]c2ccccc2n1CCCN1CCC(n2c(=O)[nH]c3cc(Cl)ccc32)CC1` [Domperidone], for which the growth was 0.152 ± 0.0037.

Turning to `Cc1cc(C(C#N)c2ccc(Cl)cc2)c(Cl)cc1NC(=O)c1cc(I)cc(I)c1O` (stereo not given) [Closantel], the growth came to 0.0929 ± 0.01.

Turning to `C[N+](C)(C)CCCCCCCCCC[N+](C)(C)C` [Decamethonium bromide], the growth came out at 0.242 ± 0.0099.

The molecule `COc1cccc(C2(O)CCCCC2CN(C)C)c1` (stereo not given) [Tramadol hydrochloride] had a growth of 0.202 ± 0.014.

On to `C#C[C@]1(O)CC[C@H]2[C@@H]3CCC4=CC(=O)CCC4=C3C=C[C@@]21CC` [Gestrinone], for which the growth amounted to 0.212 ± 0.013.

Molecule `S=C(NC1CCCCC1)N1CCC(c2cnc[nH]2)CC1` [Thioperamide maleate] gave a growth of 0.21 ± 0.008.

Turning to `C=C1CC[C@@]2(O)[C@H]3Cc4ccc(O)c5c4[C@@]2(CCN3CC2CC2)[C@H]1O5` [Nalmefene hydrochloride], the growth is 0.226 ± 0.027.

`CC(=O)O[C@H]1CC[C@@]2(C)C(=CC[C@@H]3[C@@H]2CC[C@]2(C)C(=O)CC[C@@H]32)C1` [Dehydroisoandosterone 3-acetate] had a growth of 0.225 ± 0.017.

In the case of `CN(C)[C@@H]1C(=O)C(C(N)=O)=C(O)[C@@]2(O)C(=O)C3=C(O)c4c(O)cccc4[C@@](C)(O)[C@H]3C[C@@H]12` [Tetracycline hydrochloride], the growth worked out at 0.0516 ± 0.0028.

`CNCC(O)c1ccc(O)cc1` (racemic) [(+,-)-Synephrine] showed a growth of 0.232 ± 0.042.

As for `CC(C)C[C@H](CN)CC(=O)O` [Pregabalin], the growth is 0.231 ± 0.07.

`C[C@]12C[C@H]3S[C@H]3C[C@@H]1CC[C@@H]1[C@@H]2CC[C@]2(C)[C@@H](O)CC[C@@H]12` [Epitiostanol] displayed a growth of 0.21 ± 0.029.

For the molecule `COc1ccc(C(CN(C)C)C2(O)CCCCC2)cc1` (stereo not given) [Venlafaxine], the growth is 0.22 ± 0.016.

`CCC(=O)O[C@H]1CC[C@H]2[C@@H]3CCC4=CC(=O)CC[C@]4(C)[C@H]3CC[C@]12C` [Testosterone propionate] came in with a growth of 0.189 ± 0.002.

Take `CN1C[C@H](C(=O)N[C@]2(C)O[C@@]3(O)[C@@H]4CCCN4C(=O)[C@H](Cc4ccccc4)N3C2=O)C[C@@H]2c3cccc4[nH]cc(c34)C[C@H]21` [Dihydroergotamine tartrate]: the growth amounted to 0.161 ± 0.014.

As for `CCC1(c2ccc(N)cc2)CCC(=O)NC1=O` (stereo not given) [Glutethimide, para-amino], the growth came out at 0.226 ± 0.041.

Consider `CC[N+]1(C)CCCC(OC(=O)C(O)(c2ccccc2)c2ccccc2)C1` (stereo not given) [Pipenzolate bromide], for which the growth stood at 0.263 ± 0.058.
